# Source: the supplement of paper PMC6555819
# Tests used:
# Test in all cases: PBM binding z-score (relative to random genomic background probes); higher = stronger binding; sequences stand for … in GC…GCGATTGACAGCGTAGAATGAAGG
# [1] = system: PPARg:RXRa DBDmut IVT, anti-RXR (DBD mutation: RXRa K156A/R161A, NR concentration 270 nM, RXRa partner concentration 90 nM)
# In short: (§1)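 Ligand-free nuclear receptor dimers were bound for 1 h to custom Agilent 4×180K protein-binding microarrays. Detection used antibodies against each partner (one per run). Binding z-scores rest on regression-normalized fluorescence, with random background probes as the reference.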
# [2] = system: PPARg:RXRa IVT, anti-PPARg (NR concentration 270 nM, RXRa partner concentration 90 nM)
# In short: as §1
# [3] = system: PPARg DBDmut:RXRa IVT, anti-PPARg (DBD mutation: PPARg1 K132A/R137A, NR concentration 270 nM, RXRa partner concentration 90 nM)
# In short: as §1
# [4] = system: PPARg DBDmut IVT, anti-PPARg (DBD mutation: PPARg1 K132A/R137A, NR concentration 270 nM)
# In short: as §1
# [5] = system: PPARg homodimer (NR concentration 180 nM)
# In short: as §1
# [6] = system: PXR:RXRa (NR concentration 270 nM, RXRa partner concentration 90 nM)
# In short: as §1
# [7] = system: PXR homodimer (NR concentration 270 nM)
# In short: as §1
# [8] = system: RARa:RXR (NR concentration 270 nM, RXRa partner concentration 90 nM)
# In short: as §1
# [9] = system: RARa homodimer (NR concentration 270 nM)
# In short: as §1
# [10] = system: RARb:RXRa (NR concentration 270 nM, RXRa partner concentration 90 nM)
# In short: as §1
# [11] = system: RARb homodimer (NR concentration 270 nM)
# In short: as §1
# [12] = system: RARg:RXRa (NR concentration 270 nM, RXRa partner concentration 90 nM)
# In short: as §1
# [13] = system: RARg homodimer (NR concentration 270 nM)
# In short: as §1
# [14] = system: RXRa DBDmut IVT, anti-RXR (DBD mutation: RXRa K156A/R161A, NR concentration 90 nM)
# In short: as §1
# [15] = system: RXRa homodimer (NR concentration 180 nM)
# In short: as §1
# [16] = system: THRa:RXRa (NR concentration 90 nM, RXRa partner concentration 90 nM)
# In short: as §1
# [17] = system: THRa homodimer (NR concentration 90 nM)
# In short: as §1
# [18] = system: VDR homodimer (NR concentration 270 nM)
# In short: as §1
Sequence,PBM binding z-score [1],PBM binding z-score [2],PBM binding z-score [3],PBM binding z-score [4],PBM binding z-score [5],PBM binding z-score [6],PBM binding z-score [7],PBM binding z-score [8],PBM binding z-score [9],PBM binding z-score [10],PBM binding z-score [11],PBM binding z-score [12],PBM binding z-score [13],PBM binding z-score [14],PBM binding z-score [15],PBM binding z-score [16],PBM binding z-score [17],PBM binding z-score [18]
CGTCCAAGGTCAGCAGGTCAGCGAAAGCGACGTG,3.38,3.9,-0.473,-0.272,3.39,4.07,0.421,5.3,1.49,5.43,5.14,6.69,7.16,2.52,5.67,4.07,2.74,1.83
CGCCCAAGGTCAAAGGTCAGTGAAGAGATGACGG,3.58,5.36,0.645,0.0371,3.28,7.03,1.41,8.49,1.99,6.04,5.66,8.68,8.27,3.9,10,4.83,2.31,3.24
ATATGTAGGTTAGCTGGGGGCATTCAGACTAGGC,6.79,6.14,4.18,5.68,1.96,4.39,1.88,2.5,1.27,2.25,2.15,2.32,2.43,1.71,1.67,4.62,1.84,2.94
ATCGAAAGGTCGAGGTGAGCATAGAGAAAGGGAA,0.593,2.74,0.675,0.756,1.39,2.2,-0.0822,3.17,0.169,4.27,2.98,4.34,4.61,0.687,4.63,2.98,0.737,0.234
CAAACTAGGTCAAGGGCAAAGTCGGTTTGTGCCA,8.17,8.56,2.21,2.46,3.97,2.25,0.415,2.77,0.377,4.27,4.17,3.94,4.68,2.01,3.06,3.27,1.43,1.79
GCTGCTAGGTCAGGTTGGCCAGCTAACGGGTACG,2.74,2.24,-0.719,-0.956,0.0382,-0.079,-0.624,0.336,-0.755,3.1,2.23,2.48,3.46,-0.0229,0.917,1.46,0.0199,0.0457
ACTATTAGTTGACTTAGGGCAATCGATACGACGC,0.335,0.292,1.13,0.914,0.761,0.304,0.241,0.866,0.707,0.668,0.586,0.781,0.924,0.592,0.921,1.31,0.18,0.448
AGTCAAAGTTCATCTAGGTAACGGAAGATATGCT,0.826,4.12,1.91,0.45,3.26,5.42,7.16,3.87,2.15,4.94,4.04,5.6,6.13,4.58,4.85,3.33,0.388,5.59
CGAACGAGTGCATGAGTTGATAGCAAATGCCGAT,-0.266,-0.442,-0.401,0.0555,-0.0589,0.62,0.717,0.133,-0.713,0.209,-0.322,0.343,0.307,3.2,0.414,-0.0112,-0.726,2.6
AGAACGAGGTTATTAAGATCAGGGAATTGCGGTC,2.38,2.16,0.246,0.0385,0.237,1.04,0.955,1.08,-0.125,1.32,0.861,0.912,0.734,1.68,1.82,1.65,0.227,1.33
AGTCAAAGTTCAGGACGAGGGAACGTAAAGCACG,-0.374,1.46,0.293,0.513,2,2.12,0.898,2.09,0.539,4.2,2.88,4.2,4.74,3.07,2.87,2.44,0.19,1.74
TCTTGTAGATCAAAGGTTTAGAAAGCCGAAGCCT,1.79,1.19,0.53,0.0845,0.307,0.16,-0.198,0.358,-0.0128,-0.0359,-0.342,-0.312,-0.404,0.516,0.291,-0.356,-0.747,0.0902
CCGAGTAGGTGATGGGGCATTCAGGCAACGGTGA,2.92,3,0.0749,-1.06,0.758,-0.262,-0.379,-0.226,-0.778,0.297,0.69,0.024,-0.0731,-0.961,0.074,0.211,-0.0233,-0.306
TAGCCTAGTTCAGATCGGGCCAGTATACGCTATA,0.415,0.54,-0.537,-0.978,-0.824,0.226,-0.407,0.532,-1.17,0.472,-0.206,-0.0236,0.216,0.421,-0.081,2.53,-0.553,0.117
AGTCAAAGTTCACCTAGGTAACGTAAGATATGCT,1.22,4.08,1.35,1.84,2.06,4.76,3.76,3.95,1.51,4.99,4.16,5.65,6.29,4.26,4.86,3.51,0.406,3.86
CCGACTGGGGCAAGGTTACCAGAACGCACAGCCA,2.21,3.49,-0.808,-1.44,0.502,0.259,0.151,0.58,-0.644,1.63,1.39,1.01,1.27,-0.418,1.07,1.06,-0.142,-0.475

Sequence,PBM binding z-score [1],PBM binding z-score [2],PBM binding z-score [3],PBM binding z-score [4],PBM binding z-score [5],PBM binding z-score [6],PBM binding z-score [7],PBM binding z-score [8],PBM binding z-score [9],PBM binding z-score [10],PBM binding z-score [11],PBM binding z-score [12],PBM binding z-score [13],PBM binding z-score [14],PBM binding z-score [15],PBM binding z-score [16],PBM binding z-score [17],PBM binding z-score [18]
GGAACGAGGGCAAAGTTAATAGCATCTGTCGACG,4,4.19,0.116,-0.54,0.877,1.19,0.225,1.24,0.00739,2.55,1.24,1.77,1.99,2.78,1.55,1.27,-0.176,1.31
CGTTACGGGTCACTCCAGGTTATAGCATCGGAGT,2.91,3.75,0.311,-0.48,1.14,5.09,0.162,3.59,0.11,3.66,3.08,4.49,4.8,1.5,4.86,4.97,0.567,1.17
ATCGAAAGGTCGTGAGGTGAGTATTCAGAAAGGC,0.173,2.36,0.908,0.365,1.83,3.37,0.136,4.62,0.587,4.08,3.27,4.51,4.1,1.91,5.4,3.48,1.52,0.921
ATATGTAGGTTAGCTGGGGTCATTCGGACTAGGC,6.85,6.3,3.21,1.98,4.23,6.74,5.39,6.34,1.19,3.05,3.59,4.28,2.86,2.17,5.36,5.12,3.5,5.38
AATACAGGGTCATCGAAGGCCAGAGTACGCACAG,2.6,4.19,1.28,0.988,2.16,5.22,0.967,4.45,0.641,4.32,3.74,5.74,5.31,3.38,6.7,4.62,1.43,3.66
CCTACTGGGCCACGAAAGGTCACTGATTCAGTGA,5.42,6.08,0.0808,0.166,1.93,4.63,0.0856,4.94,0.447,4.07,4.67,4.7,4.98,-0.0819,4.93,3.84,1.03,0.962
TCTTGTAGATCAAGAGGAGGTTAAGAAAGATCGA,1.29,0.615,0.0065,0.335,0.153,0.769,-0.0434,1.09,0.139,0.364,0.486,0.616,0.204,0.251,0.72,0.611,-0.142,-0.158
GCTATAAGTTGAAAGGGCAACCGAATGATTCTCG,0.434,0.831,0.223,0.266,1.11,1.41,0.107,2.56,0.129,2.46,2.13,2.28,1.81,1.24,2.42,1.16,-0.205,0.188
TCGAGTAGGTTAGTCGGGGTATTCAGCCAACATA,2.12,1.56,-0.225,-0.287,-0.0532,-0.197,-0.205,0.128,-0.0281,0.0838,-0.161,-0.227,-0.435,0.0822,-0.0938,1.71,-0.175,-0.161
GGAACGAGGGCATTCGAGTTGATACCATGGCGAT,3.16,2.33,1.32,-0.701,0.6,4.1,1.75,2.07,-0.391,1.93,0.873,1.26,1.46,3.31,0.823,3.34,-0.337,3.45
CGTCCAAGGTCAAAGGTCAGTCAAGAGATGACGG,3.88,5.75,0.706,-0.299,2.8,7.08,1.81,9.03,1.5,5.97,5.67,8.89,8.17,4.11,10.3,4.85,2.87,3.58
TAGCTTAGGTCAGATCGGGCCAGTATACGCTATA,-0.166,0.996,0.561,-0.217,0.322,1.24,-0.17,1.68,-0.0696,3.54,2.23,2.89,3.71,-0.0319,1.47,4.3,0.376,-0.357
ACTAGCAGGGCAAGGGTCACTCAAGATTAGTCCG,2.1,4.69,-0.137,-0.877,1.91,3.4,-0.121,4.49,0.318,3.46,3.73,4.34,3.78,0.379,4.53,2.73,-0.1,1.17
TCGAGGAGGTTAGGGGCATTCAGAATGGCGTCGA,1.17,0.304,-0.348,-0.472,1.01,1.03,0.679,0.889,0.232,1.62,1.36,0.847,0.702,0.518,1.22,1.34,0.547,1.07
ATCGAAAGGTCGACTAGGTGAGTATACACCGTTT,0.845,2.25,0.674,1.34,0.62,2.73,0.165,3.24,0.35,3.72,2.66,4.11,3.91,0.992,4.12,2.86,0.0406,1.09
